A number with no mark means an inactive call. Records with an inconclusive call do not appear. The source made the active and inactive calls. Unless noted, the call rests on the fitted dose curve; in most records, active means well fitted curve in either direction with a large enough effect (not every such curve was filed as active); inconclusive means small, poorly fitted or top-dose-only effect, or another doubt; inactive means flat fitted curve, though single readings scatter.
Tests used:
[1] = molecular target: Lysosomal acid glucosylceramidase (Homo sapiens) (UniProt P04062); experiment: Glucocerebrosidase-p2 (AID 348; in the data active means potency below about 10 µM; further: potency means the concentration at half of the fitted maximal effect); conditions: purified GBA, blue fluorogenic substrate, 40 min
Chain of Lysosomal acid glucosylceramidase (Homo sapiens) (P04062 whole entry, looked up): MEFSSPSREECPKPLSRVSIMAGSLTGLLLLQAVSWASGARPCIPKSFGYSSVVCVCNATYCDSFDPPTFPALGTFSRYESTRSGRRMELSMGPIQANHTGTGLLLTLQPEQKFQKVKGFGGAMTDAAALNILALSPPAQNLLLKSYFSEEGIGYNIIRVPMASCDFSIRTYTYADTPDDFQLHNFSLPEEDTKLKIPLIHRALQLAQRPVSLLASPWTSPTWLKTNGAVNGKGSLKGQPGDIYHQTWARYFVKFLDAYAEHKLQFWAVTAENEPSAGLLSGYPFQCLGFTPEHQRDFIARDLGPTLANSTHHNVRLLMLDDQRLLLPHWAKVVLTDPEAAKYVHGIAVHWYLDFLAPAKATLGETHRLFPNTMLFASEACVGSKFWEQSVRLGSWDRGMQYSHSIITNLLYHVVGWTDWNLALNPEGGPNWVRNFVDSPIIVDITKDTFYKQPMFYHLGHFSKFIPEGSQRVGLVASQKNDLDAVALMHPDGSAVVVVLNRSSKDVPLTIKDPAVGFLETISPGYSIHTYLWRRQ
How it was run: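 Compounds titrated from 0.6 nM upwards against 0.2 nM enzyme in pH 5.9 citric acid/KH2PO4, taurocholate, tween-20; blue fluorogenic substrate 80 uM, 40 min room temperature, stopped and read Ex 365/Em 440 for AC50.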

[2] = AP1 Signaling Pathway (AID 357); conditions: ME-180 AP-1-bla reporter, EGF-induced, beta-lactamase ratio, 5 h; at 7.69 µM (top of the series) unless noted; further: on the % scale 0 is the no-effect control and ±100 the full control effect
How it was run: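 Modulation of EGF-driven AP-1 transcription was assessed with a beta-lactamase reporter in ME-180 cells. Compound and EC50 EGF were co-incubated 5 hours at 37 °C before 2.5-hour CCF4 loading at room temperature and dual-emission reading.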

[3] = molecular target: Cytochrome P450 1A2 (Homo sapiens) (UniProt P05177); experiment: p450-cyp1a2 (AID 410; calls by dose curve; further: potency means the concentration at half of the fitted maximal effect;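 on activity change, negative = inhibition: -100% = full effect of reference inhibitor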); conditions: recombinant CYP1A2, luciferin-ME demethylation, luminescence; series mostly up to 11.4 µM
Chain of Cytochrome P450 1A2 (Homo sapiens) (P05177 whole entry, looked up): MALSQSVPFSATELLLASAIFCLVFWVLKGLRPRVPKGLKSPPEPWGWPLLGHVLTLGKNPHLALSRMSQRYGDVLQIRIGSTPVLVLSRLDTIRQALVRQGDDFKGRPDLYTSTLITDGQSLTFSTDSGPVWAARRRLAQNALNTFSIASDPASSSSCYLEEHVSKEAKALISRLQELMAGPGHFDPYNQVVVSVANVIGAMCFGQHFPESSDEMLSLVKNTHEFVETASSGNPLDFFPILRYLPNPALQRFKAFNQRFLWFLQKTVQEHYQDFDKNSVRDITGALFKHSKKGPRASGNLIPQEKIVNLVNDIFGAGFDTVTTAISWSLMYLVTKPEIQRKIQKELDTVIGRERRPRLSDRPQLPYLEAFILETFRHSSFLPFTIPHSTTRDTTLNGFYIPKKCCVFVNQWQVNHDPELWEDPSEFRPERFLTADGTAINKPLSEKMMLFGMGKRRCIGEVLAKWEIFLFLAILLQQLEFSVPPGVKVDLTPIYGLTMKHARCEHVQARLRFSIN
How it was run: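 20nM CYP1A2 with 100uM Luciferin-ME (at Km) in 100mM KPO4; compound preincubated 10 min, NADPH regeneration added, 60 min at room temperature. Luciferin quantified by luminescence after detection reagent; normalized to 57 uM furafylline.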

[4] = NFAT Signaling Pathway (AID 444); conditions: Jurkat NFAT-bla M1, carbachol, beta-lactamase ratio, 5 h; at 7.69 µM (top of the series) unless noted;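 further: carbachol stimulus at about its EC50 of 1 µM final; on the % scale 0 is the no-effect control and ±100 the full control effect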
How it was run: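 Jurkat cells carrying an NFAT-driven β-lactamase reporter and co-transfected muscarinic M1 receptor were treated with compound plus carbachol (1 uM final, an EC50 level) for 5 h at 37 °C. CCF4 loading followed for 1 h at RT; 460/530 nm ratio gave %activity.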

[5] = Stat Signaling Pathway (AID 446); conditions: ME-180 SIE beta-lactamase reporter, IL-6 stimulated, 5 h; at 7.69 µM (top of the series) unless noted;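 further: ME-180 cervical cancer cells given 40 pM IL-6 alongside compound; SIE-controlled beta-lactamase reporter measured as 460/530 nm FRET emission ratio; on the % scale 0 is the no-effect control and ±100 the full control effect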
How it was run: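 Screening format detects activators and inhibitors alike: ME-180 SIE-bla cells stimulated at 40 pM IL-6 for 5 hrs with compound, then dual-emission beta-lactamase read at 405 nm excitation.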

[6] = molecular target: Glucocorticoid receptor (Homo sapiens) (UniProt P04150); experiment: GR-GFP Redistribution (AID 450;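 active means compounds whose dose series gives a full or clear partial fitted curve of increased nuclear translocation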; further: potency means the concentration at half of the fitted maximal effect); conditions: U2OS GR-GFP nuclear translocation, laser cytometry, 2 h
Chain of Glucocorticoid receptor (Homo sapiens) (P04150 whole entry, looked up, the tested form may be a part): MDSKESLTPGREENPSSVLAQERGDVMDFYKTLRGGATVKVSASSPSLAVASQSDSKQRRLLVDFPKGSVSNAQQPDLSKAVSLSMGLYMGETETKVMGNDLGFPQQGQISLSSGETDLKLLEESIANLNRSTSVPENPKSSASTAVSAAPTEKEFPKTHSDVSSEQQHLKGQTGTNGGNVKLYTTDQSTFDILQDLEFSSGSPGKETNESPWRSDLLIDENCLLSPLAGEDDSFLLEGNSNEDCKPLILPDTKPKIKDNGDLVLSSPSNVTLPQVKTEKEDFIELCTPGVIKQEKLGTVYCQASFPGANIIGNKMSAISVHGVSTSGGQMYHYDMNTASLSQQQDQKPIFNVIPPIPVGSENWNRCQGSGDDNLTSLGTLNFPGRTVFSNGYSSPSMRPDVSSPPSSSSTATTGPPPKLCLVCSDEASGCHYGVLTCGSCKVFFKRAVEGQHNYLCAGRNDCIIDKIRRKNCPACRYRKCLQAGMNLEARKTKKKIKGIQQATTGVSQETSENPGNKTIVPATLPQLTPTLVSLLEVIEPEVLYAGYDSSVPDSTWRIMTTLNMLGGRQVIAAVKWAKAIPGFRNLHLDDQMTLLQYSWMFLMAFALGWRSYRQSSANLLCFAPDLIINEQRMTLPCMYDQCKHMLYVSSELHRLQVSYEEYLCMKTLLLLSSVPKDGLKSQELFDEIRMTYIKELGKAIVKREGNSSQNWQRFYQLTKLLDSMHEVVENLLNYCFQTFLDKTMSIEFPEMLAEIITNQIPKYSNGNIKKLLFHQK

[7] = molecular target: Glucocorticoid receptor (Homo sapiens) (UniProt P04150); experiment: GR-EFC Redistribution (AID 451; calls by dose curve; further: potency means the concentration at half of the fitted maximal effect); conditions: CHO-K1 GR-EFC translocation, beta-gal luminescence, 2 h
How it was run: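 CHO-K1 cells stably expressing nuclear-localized β-gal enzyme acceptor and GR fused C-terminally to the enzyme donor fragment; ligand-driven nuclear translocation restores β-gal by complementation. Compounds titrated up to 46 uM final, 2 h at 37 °C; luminescence read.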

[8] = molecular target: Mitogen-activated protein kinase 10 (Mus musculus) (UniProt Q61831); experiment: JNK3 AlphaScreen Assay (AID 530); conditions: JNK3 lysate, c-Jun phosphorylation; series mostly up to 11.4 µM;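 further: kinase came from lysate of stimulated human HepG2 cells; signal reports phosphorylation of biotinylated GST-cJun 1-79 at Ser73 with 10 µM ATP; on the % scale 0 is the no-effect control and ±100 the full control effect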
How it was run: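 Inhibitors reduce antibody binding to phosphorylated biotin-cJun, lowering AlphaScreen luminescence. Lysates from HepG2 cells pre-activated by IL-1beta plus TNF-alpha supplied JNK3; compounds were titrated.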

[9] = molecular target: 3',5'-cyclic-AMP phosphodiesterase 4B (Homo sapiens) (UniProt Q07343); experiment: qHTS Assay for Inhibitors of PDE-IV (AID 607; active means well fitted activation curve with a large enough effect in the main read-out, with a control signal flat, not every such curve was filed as active; further: % of control where 0% means no effect); conditions: HEK293 ACTOne CNG channel cells, membrane potential fluorescence; series mostly up to 22.9 µM
Chain of 3',5'-cyclic-AMP phosphodiesterase 4B (Homo sapiens) (Q07343 whole entry, looked up): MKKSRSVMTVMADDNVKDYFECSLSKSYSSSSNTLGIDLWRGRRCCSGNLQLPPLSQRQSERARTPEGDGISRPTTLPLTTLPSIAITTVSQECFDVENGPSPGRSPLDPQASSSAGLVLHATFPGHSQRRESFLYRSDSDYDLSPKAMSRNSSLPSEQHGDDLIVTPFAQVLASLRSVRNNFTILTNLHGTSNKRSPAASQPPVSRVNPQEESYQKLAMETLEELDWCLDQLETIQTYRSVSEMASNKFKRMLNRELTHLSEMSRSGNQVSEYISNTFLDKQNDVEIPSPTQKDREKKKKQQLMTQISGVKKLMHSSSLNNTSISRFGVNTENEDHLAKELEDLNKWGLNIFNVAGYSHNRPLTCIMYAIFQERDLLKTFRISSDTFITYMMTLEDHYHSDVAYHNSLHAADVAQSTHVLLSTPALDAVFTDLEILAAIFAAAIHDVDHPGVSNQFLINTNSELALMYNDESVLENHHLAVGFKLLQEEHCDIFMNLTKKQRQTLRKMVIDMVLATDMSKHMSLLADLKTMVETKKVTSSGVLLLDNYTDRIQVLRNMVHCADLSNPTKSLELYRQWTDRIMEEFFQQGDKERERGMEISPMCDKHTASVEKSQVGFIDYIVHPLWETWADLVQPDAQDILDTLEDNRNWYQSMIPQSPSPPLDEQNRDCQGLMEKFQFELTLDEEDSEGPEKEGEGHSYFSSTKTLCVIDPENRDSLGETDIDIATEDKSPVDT
How it was run: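 The readout is membrane depolarisation from a cAMP-sensing CNG channel, detected with a potential dye at ex 535/em 590. Cells were HEK293-derived (endogenous PDE-IV) at 1000 cells/well, titrated up to 22.9 uM final.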

[10] = molecular target: Cytochrome P450 3A4 (Homo sapiens) (UniProt P08684); experiment: qHTS Assay for Activators of Cytochrome P450 3A4 (AID 885; active means well fitted curve in the direction sought with a large enough effect; an effect the other way counts as inactive or inconclusive; further: nearly all actives have a fitted effect of over 65% in size); conditions: recombinant CYP3A4, Luciferin-PPXE luminescence, 60 min; series mostly up to 11.4 µM
Chain of Cytochrome P450 3A4 (Homo sapiens) (P08684 whole entry, looked up): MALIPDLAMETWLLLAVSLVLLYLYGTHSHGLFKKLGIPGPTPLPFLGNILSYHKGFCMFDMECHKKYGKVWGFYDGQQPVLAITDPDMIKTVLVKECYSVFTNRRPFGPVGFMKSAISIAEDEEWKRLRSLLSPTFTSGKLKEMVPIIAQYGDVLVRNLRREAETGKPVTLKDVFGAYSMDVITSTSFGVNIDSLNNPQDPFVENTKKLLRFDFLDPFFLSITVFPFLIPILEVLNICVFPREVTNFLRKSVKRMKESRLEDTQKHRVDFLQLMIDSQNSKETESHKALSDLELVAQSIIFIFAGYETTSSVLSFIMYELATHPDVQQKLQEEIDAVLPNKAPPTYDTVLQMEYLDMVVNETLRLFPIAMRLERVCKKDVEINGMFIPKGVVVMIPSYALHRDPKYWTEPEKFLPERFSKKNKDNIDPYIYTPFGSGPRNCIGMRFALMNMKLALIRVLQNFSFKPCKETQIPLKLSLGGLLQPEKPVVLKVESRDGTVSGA
How it was run: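 Steps: enzyme/substrate mix dispensed; compound added, 10 min RT; NADPH regeneration solution added, 60 min RT; luciferin detection buffer stops reaction; 20 min later luminescence measured.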

[11] = molecular target: Cytochrome P450 2C19 (Homo sapiens) (UniProt P33261); experiment: qHTS Assay for Inhibitors and Substrates of Cytochrome P450 2C19 (AID 899; active means well fitted curve in the direction sought with a large enough effect; an effect the other way counts as inactive or inconclusive; further: nearly all actives have a fitted effect of over 60% in size; further: potency means the concentration at half of the fitted maximal effect); conditions: recombinant CYP2C19, luciferin-H EGE luminescence; series mostly up to 11.4 µM
Chain of Cytochrome P450 2C19 (Homo sapiens) (P33261 whole entry, looked up): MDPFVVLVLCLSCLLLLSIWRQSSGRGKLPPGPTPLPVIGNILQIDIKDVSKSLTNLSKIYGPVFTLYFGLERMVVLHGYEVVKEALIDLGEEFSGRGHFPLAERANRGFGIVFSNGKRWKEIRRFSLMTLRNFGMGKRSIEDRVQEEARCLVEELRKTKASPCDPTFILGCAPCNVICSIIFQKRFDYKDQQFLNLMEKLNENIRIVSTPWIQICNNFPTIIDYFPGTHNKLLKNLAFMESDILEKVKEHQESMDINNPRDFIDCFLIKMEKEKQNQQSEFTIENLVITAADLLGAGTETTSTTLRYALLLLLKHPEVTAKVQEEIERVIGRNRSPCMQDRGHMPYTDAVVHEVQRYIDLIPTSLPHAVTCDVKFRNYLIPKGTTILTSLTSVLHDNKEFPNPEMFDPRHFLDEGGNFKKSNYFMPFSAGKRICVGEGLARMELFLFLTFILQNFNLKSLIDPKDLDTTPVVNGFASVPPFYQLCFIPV
How it was run: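 NADPH-dependent conversion of Luciferin-H EGE (10uM, at KM) by 5nM enzyme in 50mM KPO4, 60 min at 37C following 10 min compound preincubation. Stopped with luciferin detection buffer; luminescence read after 20 min.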

[12] = molecular target: Cytochrome P450 2D6 (Homo sapiens) (UniProt P10635); experiment: qHTS Assay for Inhibitors and Substrates of Cytochrome P450 2D6 (AID 891; active means well fitted curve in the direction sought with a large enough effect; an effect the other way counts as inactive or inconclusive; further: nearly all actives have a fitted effect of over 60% in size; further: potency means the concentration at half of the fitted maximal effect); conditions: recombinant CYP2D6, luciferin-ME EGE luminescence; series mostly up to 11.4 µM
Chain of Cytochrome P450 2D6 (Homo sapiens) (P10635 whole entry, looked up): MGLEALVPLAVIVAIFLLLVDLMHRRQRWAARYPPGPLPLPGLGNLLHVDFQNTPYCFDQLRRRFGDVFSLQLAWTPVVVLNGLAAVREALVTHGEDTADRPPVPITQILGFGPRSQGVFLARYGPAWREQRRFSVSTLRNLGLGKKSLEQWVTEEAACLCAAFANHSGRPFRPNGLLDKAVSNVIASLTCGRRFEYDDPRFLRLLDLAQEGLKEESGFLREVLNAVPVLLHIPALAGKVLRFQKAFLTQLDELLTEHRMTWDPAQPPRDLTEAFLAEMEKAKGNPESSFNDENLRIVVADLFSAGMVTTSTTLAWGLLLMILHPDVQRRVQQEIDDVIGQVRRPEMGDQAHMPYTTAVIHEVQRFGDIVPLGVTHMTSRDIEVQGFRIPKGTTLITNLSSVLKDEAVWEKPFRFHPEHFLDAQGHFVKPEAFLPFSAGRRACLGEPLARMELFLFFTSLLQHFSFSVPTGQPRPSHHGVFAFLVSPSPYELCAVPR
How it was run: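 Human CYP2D6 (5 nM) with 30 uM Luciferin-ME EGE (at Km) in 100 mM KPO4, compound preincubated 10 min, then NADPH regeneration system for 60 min at room temperature. Luciferin read by luminescence; normalized to 1.43 uM quinidine.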

[13] = qHTS Assay for Identification of Small Molecule Agonists for Hypoxia Response Element Signaling Pathway (AID 914; active means well fitted activation curve with a large enough effect in the signal ratio, with a control signal flat, not every such curve was filed as active; the % refers to the signal ratio; further: % of control where 0% means no effect); conditions: ME-180 (cervical carcinoma) HRE-bla reporter, beta-lactamase ratio, CoCl2, 17 h; activation: active compounds read high
How it was run: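 Compounds in a titration series were added to ME-180 reporter cells alongside an EC50 level of CoCl2. After 17 hours, beta-lactamase activity was read as the 460nm/530nm emission ratio of CCF4, giving AC50 values.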

Compound | Potency [1] [µM] | activity change, negative = inhibition [2] [%] | Potency [3] | activity change, negative = inhibition [4] [%] | activity, negative = inhibition [5] [%] | Potency [6] [µM] | Potency [7] [µM] | Potency [8] | Potency [9] | Potency [10] | Potency [11] | activity change, negative = inhibition [3] | Potency [12] | activation [13] [%]
O=c1cnc2cnc(Oc3ccccc3)nc2n1Cc1ccc(F)cc1 | > 11.4 | -8.79 | 15.8 µM (active) | -4.49 | 18.8 | > 9.22 | > 46 | inactive | inactive | inactive | 2.51 µM (active) |  |  | 
CC[C@H](C(=O)c1cccs1)C(O)(C(F)(F)F)C(F)(F)F | > 11.4 | -7.57 |  | 20.8 | -6.19 | > 46 | > 9.22 | inactive | inactive |  |  | -17.5% [at 2.29 µM] | 3.16 µM (active) | 
Br/C(=N\Nc1nn[nH]n1)c1ccncc1 | > 11.4 | 9.43 | inactive | 24.2 | 1.9 | > 46 | > 9.22 | inactive | inactive | inactive |  |  | inactive | 
O=C(O)/C=C\C(=O)Nc1ccc2c(c1)-c1ccccc1C2 | > 11.4 | -11.5 | 1 µM (active) | 6.68 | -8.21 | > 46 | > 9.22 | inactive | inactive | inactive |  |  |  | 
N/C(CC(=O)Nc1cc(C(F)(F)F)ccc1Cl)=N\O | > 11.4 | -3.52 | 1.58 µM (active) | 11.5 | -1.63 | > 46 | > 9.22 | inactive | inactive | inactive | inactive |  |  | 
CC1(C)[C@@H]2CC[C@@](C)(C2)[C@H]1OC(=O)c1ccccc1C(=O)O | > 11.4 | -1.12 | inactive | 4.7 | -3.05 | > 46 | > 9.22 | inactive | inactive | inactive | inactive |  |  | 
Cc1c(N2CCCC2)cc2c(c1NC(=O)c1ccccc1Cl)C(C)(C)CC2(C)C | > 11.4 | -3.93 |  | -10.2 | -9.5 | > 46 | > 9.22 | inactive | inactive | inactive | 0.794 µM (active) | -13.1% [at 2.29 µM] |  | 
O=C(O)c1ccc(/C=N\N=C2c3ccccc3-c3ccccc32)cc1 | > 11.4 | -12.4 | 0.126 µM (active) | -25.2 | -6.87 | > 46 | > 9.22 | inactive | inactive |  |  |  | inactive | 
OCCNc1ncnc2nc[nH]c12 | > 11.4 | 7.92 | inactive | 9 | 2.92 | > 46 | > 9.22 | inactive | inactive | inactive |  |  |  | 
CCOC(=S)SCC(=O)O | > 11.4 | 3.32 | inactive | 9.65 | 16.6 | > 46 | > 9.22 | inactive | inactive |  |  |  | inactive | 
CC1=NN(C(=O)c2ccncc2)C(=O)[C@@H]1N=Nc1ccc2ccccc2c1 | > 11.4 | -15.6 | 0.158 µM (active) | 11.9 | -4.73 | > 46 | > 9.22 | inactive | inactive | inactive |  |  |  | 
C[C@H](C(=O)c1ccccc1)[C@@H](c1ccccc1)N1CCOCC1 | > 11.4 | -4.08 | inactive | 5.21 | 8.2 | > 46 | > 9.22 | inactive | inactive | inactive | 1.58 µM (active) |  |  | 
Cc1[nH]c2c(C)ccc(C)c2c1CC(=O)O | > 11.4 | -6.88 | 3.16 µM (active) | 10.6 | 9.85 | > 46 | > 9.22 | inactive | inactive | inactive | 0.316 µM (active) |  |  | 
O=C1NC(=O)[C@@](Cc2ccccc2)(c2cccnc2)N1 | > 11.4 | -12.7 |  | 9.84 | -7.87 | > 46 | > 9.22 | inactive | inactive | inactive |  | -17.1% [at 2.29 µM] |  | 5.55

Reference: PubChem BioAssay (NCATS)
